What all share (assay): NCI-60 one-dose screen, 48 h (100 = growth as untreated, 0 = no growth, -100 = all killed)
What all share (details): 10 µM unless noted

In test [1] the test system is SK-MEL-2 melanoma.
Test [2] deals with EKVX NSCLC.
Test [3] relates to SN12C renal.
Test [4] has as its system UO-31 renal.
For test [5], the system named is TK-10 renal.
Test [6] relates to ACHN renal.
Test [7] concerns CAKI-1 renal.
In test [8] the test system is A498 renal.
The subject of test [9] is CCRF-CEM leukemia.
The subject of test [10] is MOLT-4 leukemia.
In test [11] the test system is SR leukemia.
For test [12], the system named is RPMI-8226 leukemia.
Test [13] relates to OVCAR-8 ovarian.
Test [14] concerns OVCAR-5 ovarian.
The subject of test [15] is OVCAR-4 ovarian.
In test [16] the test system is SK-OV-3 ovarian.
For test [17], the system named is IGROV1 ovarian.
Test [18] deals with OVCAR-3 ovarian.
Test [19] relates to HS 578T breast.
In test [20] the test system is NCI/ADR-RES ovarian.

About 83,000 compounds went through this panel and 20% of them were active in at least one assay; those are over-represented in the sample as a whole.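 How to read the values: 0–100, growth inhibition (40 = 60% inhibited); 0, no net growth; -100 to 0, cell death (-40 = 40% of starting cells died; -100 = all dead).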 Values without a mark were called inactive. The source made the active and inactive calls. Rule for the calls: active = growth percent below 10; inactive = the rest.

Turning to `Cn1cc(-c2csc(-c3cn(CCCN4CCOCC4)c4ccccc34)n2)c2cccnc21`, the growth in test [1] is 91.8%; in [2], 86.7%; in test [3] it was 87.2%; in test [4] it was 71%; in test [5], 86.9%; in test [6], 93.7%. Besides, the growth in test [7] is 92%; in test [8] it was 55.2%; in test [9], 62%; in [10], 59.7%; in test [11], 58.9%; in [12], 59.5%. In addition, the growth in [13] is 82.6%; in test [14] it was 84.7%; in test [15] it was 97.8%; in test [16], 102%; in test [17], 98.6%; in test [18], 96.3%. For the same compound, the growth in test [19] was 88%; in [20], 91%.
In the case of `Cn1cc(-c2ccc(-c3cn(C)c4ccc(Cl)cc34)[nH]2)c2cc(Cl)ccc21`, the growth in test [1] was -18.9% (active); in test [2], -89.2% (active); in [3], 7.64% (active); in test [4], -93.1% (active); in test [5], -28.7% (active); in test [6], -100% (active). Also, the growth in [7] is 4.42% (active); in test [8] it was 48.6%; in test [9], -12.9% (active); in test [10], 19.1%; in test [11], -13% (active); in test [12], 7.74% (active). Also, the growth in test [13] is -5.8% (active); in test [14] it was -14.1% (active); in test [15], -57.7% (active); in test [16], -53.5% (active); in [17], -45.9% (active); in test [18], -84% (active). Also, the growth in [19] is -28.6% (active); in [20], -22.5% (active).
Consider `O=C(Nc1ccc(Br)cc1)C1=NCCCCN1`, for which the growth in [1] is 103%; in test [2], 86.1%; in test [3], 94.7%; in [4], 67.6%; in test [5], 93.4%; in test [6] it was 64.1%. Besides, the growth is 52.4% in test [7]; 95.7% in [8]; 84.5% in test [9]; 96.5% in test [10]; 107% in test [11]; 94.3% in test [12]. The growth in [13] is 74.8%; in test [14], 84.6%; in [15] it was 96.5%; in test [16] it was 96.1%; in test [17] it was 87.5%; in [18], 103%. Also, the growth in test [19] is 97.1%; in test [20] it was 82.5%.
Consider `CC1CCN(C(=O)CCCl)c2ccccc21` (stereo not given), for which the growth in test [1] was 109%; in test [2], 144%; in [3], 99.7%; in [4] it was 75.8%; in test [5], 95.7%; in [6] it was 117%. In addition, the growth in test [7] was 119%; in [8], 95.8%; in test [9], 104%; in test [10], 118%; in [11], 113%; in test [12], 114%. The growth is 96.6% in test [13]; 129% in test [14]; 103% in test [15]; 112% in [16]; 96.9% in test [17]; 115% in [18]. In addition, the figures for the growth in test [19] and in test [20] were 87.5% and 98%, respectively.
As for `CC1(C)N=C(N)N=C(N)N1c1cccc(CCc2ccccc2)c1`, the growth in [1] was 50.3%; in [2], 67.2%; in [3], 32.4%; in [4], 98.5%; in test [5] it was 38.7%; in test [6], 105%. Besides, the growth in test [7] is 107%; in test [8], 82.7%; in test [9], 30.5%; in test [10] it was 30.5%; in test [11] it was 28.5%; in test [12] it was 26.5%. In addition, the growth was 52.6% in test [13]; 49.2% in test [14]; 72.1% in test [15]; 58.9% in [16]; 30.3% in [17]; 22.8% in test [18]. For the same compound, the results for the growth in test [19] and in test [20] were 70.4% and 111%, respectively.
Consider `CCOC(=O)c1ccccc1-c1c2ccc(=[N+](C)C)cc-2oc2cc(N(C)C)ccc12`, for which the growth in [1] is 4.77% (active); in [2] it was 34.5%; in [3] it was 7.33% (active); in [4], 52.1%; in test [5] it was 32%; in test [6], 6.36% (active). Moreover, the growth in [7] is -26.9% (active); in test [8], 0.621% (active); in [9] it was 30.3%; in test [10], 31.5%; in [11] it was 21.9%; in test [12], 13.8%. Also, the growth in test [13] is 2.69% (active); in test [14], 4.53% (active); in test [15], 17.9%; in test [16] it was -2.61% (active); in test [17], 18.4%; in test [18], 11.1%. Moreover, the growth in [19] was 26.1%; in [20], 102%.
With `N#Cc1nc(-c2ccccc2)oc1S(=O)(=O)N1CCN(c2ccc(F)cc2)CC1`, the growth was 95.2% in test [1]; 118% in [2]; 79.4% in test [3]; 80.3% in test [4]; 44.1% in test [5]; 53.8% in test [6]. For the same compound, the growth is 62.2% in test [7]; 110% in test [8]; -31% (active) in [9]; -15.7% (active) in test [10]; -20.3% (active) in [11]; 36% in [12]. The growth in test [13] is 63.1%; in [14], 102%; in [15], 107%; in [16], 109%; in test [17] it was 45.6%; in [18], 51.9%. Besides, the figures for the growth in [19] and in test [20] were 103% and 96.4%, respectively.
As for `CSC1=Nc2c(c(C)c(-c3ccccc3)n2CCCC(=O)O)C2=NC(=O)C[C@H](C)N12`, the growth in test [1] was 107%; in test [2], 92.8%; in test [3], 122%; in [4], 88.6%; in [5] it was 118%; in test [6], 121%. The growth in test [7] was 103%; in test [8], 128%; in [9] it was 98.4%; in [10], 104%; in [11] it was 114%; in test [12] it was 93.6%. Moreover, the growth in [13] was 110%; in [14], 107%; in test [15] it was 93%; in test [16], 130%; in test [17], 97.5%; in test [18] it was 119%. Further, the growth in test [19] was 98.1%; in [20], 104%.

The record behind these values is PubChem BioAssay (NCI).
